Values of other authors, collected in PubChem BioAssay AID977610.
Screen size: about 3,600 compounds; about 3,600 (100%) were called active. No cut-off is given here; in the data, nearly all actives have Ki up to about 18000 µM. So high a share suggests a set chosen from earlier hits. Some of the results follow. Numbered stars: 1 amine (or outer) side, 2 acyl side, 3 side chain; on linkers, the order of the positions; unused ones are H or OH. Starred links: 1 amine or outer side, 2 acyl side, 3 side chain; linkers in the order of their positions; H or OH if unused. Positions of bridges follow the written chain, without caps; N, C: chain ends. Bridge positions count the residues as written; N and C are the ends. Where a SMILES comes first, the peptide text is derived from it. Square brackets hold non-standard residues; d marks the D form. Residues, ends and D or L forms follow the SMILES beside them. Peptide text beside a SMILES is read from it. [ ]: non-standard residue; d: D form. The star is where a group is joined. X2 = CC[C@H](C)[C@H](N[*:1])c1cnnn1[C@@H](C)C(=O)[*:2]; X1 = C(CS[*:2])CN(CCCS[*:3])[*:1]; Orn(CH(NH2)2) = NC(N)NCCC[C@H](N)C(=O)O; Cbz = O=C(OCc1ccccc1)*; Dap = NC[C@H](N)C(=O)O; Nlys = NCCCCNCC(=O)O

Assay: PubChem AID 977610
Conditions: PDB protein-ligand complexes, literature Ki

Which Ki (protein: M1 family aminopeptidase A-M1, PDB entry 4r5v) does the source give for `CC(C)(C)C(=O)N[C@@H](C(=O)NO)c1ccc(-n2cccn2)cc1` here?
The Ki was 0.7 µM (active).

With `CCOC(=O)c1cc(C#N)c(N2CCC(C(=O)NS(=O)(=O)Cc3ccccc3)CC2)nc1C` as the compound, how does the Ki (protein: P2Y12R, PDB entry 4ntj) read?
Its Ki is 0.0439 µM (active).

With `CC(C[P+](O)(O)O)C(=O)O` (stereo not drawn) as the compound, how does the Ki (protein: PHOSPHO-2-DEHYDRO-3-DEOXYHEPTONATE ALDOLASE DAH7PS, PDB entry 4uma) read?
The Ki was 3.9 µM (active).

For `CC(C)C[C@H](NC(=O)[C@H](C)NC(=O)OCc1ccccc1)C(=O)N[C@@H](CCC(=O)N(C)C)C(=O)O` (Cbz-Ala-Leu-Glu(NMe2)-OH), which Ki (protein: Genome polyprotein, PDB entry 4inh) is on record?
The Ki was 0.56 µM (active).

With `CC(=O)NC[C@@H](C=O)NC(=O)[C@H](Cc1ccccc1)NC(=O)[C@H](CC(C)C)NC(=O)OCc1ccccc1` (Cbz-Leu-Phe-[Dap](Ac)-aldehyde) as the compound, how does the Ki (protein: 3C-like protease, PDB entry 4imq) read?
The Ki was 1.5 µM (active).

For `CC(C)C[C@H](NC(=O)OCc1ccccc1)C(=O)N[C@@H](Cc1ccccc1)C(=O)N[C@H](C=O)CCC(=O)N(C)C` (Cbz-Leu-Phe-Glu(NMe2)-aldehyde), which Ki (protein: Genome polyprotein, PDB entry 4imz) is on record?
Its Ki is 0.12 µM (active).

For `COc1cc([C@@H]2Nc3ccc(C(N)N)cc3[C@H]3c4ccccc4C[C@H]32)c(-c2ccc(C(=O)O)cc2)cc1O`, which Ki (protein: Factor VII, PDB entry 4ish) is on record?
Its Ki is 0.0019 µM (active).

For `CC(=O)N[C@H]1CNC[C@H](O)[C@@H](O)[C@@H]1O`, which Ki (protein: Beta-hexosaminidase 1, PDB entry 4mss) is on record?
The Ki was 0.4 µM (active).

For `COc1cc2c(c(OC)c1OC)-c1ccc(OC)c(=O)cc1[C@@H](NC(C)=O)CC2`, which Ki (protein: Tubulin, PDB entry 4o2b) is on record?
The Ki was 1.8 µM (active).

Which Ki (protein: C-X-C chemokine receptor type 4, Lysozyme Chimera(CXCR4-3), PDB entry 3oe0) does the source give for `NCCCC[C@@H]1NC(=O)[C@H](CCC(N)=O)NC(=O)[C@H](Cc2ccc(O)cc2)NC(=O)[C@@H](NC(=O)[C@H](Cc2cccc3ccccc23)NC(=O)[C@H](CCCNC(N)N)NC(=O)[C@@H](N)CCCNC(N)N)CSSC[C@@H](C(=O)N[C@@H](CCCNC(N)N)C(=O)NCC(=O)N2CCC[C@@H]2C(=O)O)NC(=O)[C@H](CCCNC(N)=O)NC(=O)[C@H](CCCNC(N)N)NC(=O)[C@H](Cc2ccc(O)cc2)NC(=O)[C@@H]2CCCN2C(=O)[C@H]2CCCN2C1=O` here?
Its Ki is 0.0025 µM (active).

With `CC[C@H](C)[C@@H]1NC(=O)[C@@H]2CCCN2C(=O)[C@@H]2CCCN2C(=O)[C@H]([C@@H](C)CC)NC(=O)[C@H](CO)NC(=O)[C@H](CCCCN)NC(=O)[C@H]([C@@H](C)O)NC(=O)[C@@H]2CSSC[C@H](NC1=O)C(=O)N[C@@H](Cc1ccccc1)C(=O)N1CCC[C@H]1C(=O)N[C@@H](CC(=O)O)C(=O)NCC(=O)N[C@@H](CCCNC(N)N)C(=O)N2` as the compound, how does the Ki (protein: bovine ?-trypsin, PDB entry 1sfi) read?
The Ki was 0.0001 µM (active).

Which Ki (protein: bovine CATIONIC TRYPSIN, PDB entry 4abi) does the source give for `CC[C@H](C)[C@@H]1NC(=O)[C@H](C)n2cc(nn2)[C@@H]2CCCN2C(=O)[C@H]([C@@H](C)CC)NC(=O)[C@H](CO)NC(=O)[C@H](CCCCN)NC(=O)[C@H]([C@@H](C)O)NC(=O)[C@@H](NC(=O)[C@H](CCCNC(N)N)NC(=O)CN)CSSC[C@@H](C(=O)N[C@@H](Cc2ccccc2)C(=O)O)NC1=O` (H-G[Orn(CH(NH2)2)]CTKSI[X1]ICF-OH; disulfide 3-10) here?
The Ki was 0.0063 µM (active).

With `CC[C@H](C)[C@@H]1NC(=O)[C@@H]2CCCN2C(=O)[C@@H]2CCCN2C(=O)[C@H]([C@@H](C)CC)NC(=O)[C@H](CO)NC(=O)CN(CCCCN)C(=O)[C@H]([C@@H](C)O)NC(=O)[C@@H](NC(=O)[C@H](CCCNC(N)N)NC(=O)CN)CSSC[C@@H](C(=O)N[C@@H](Cc2ccccc2)C(=O)O)NC1=O` (H-G[Orn(CH(NH2)2)]CT[Nlys]SIPPICF-OH; disulfide 3-11) as the compound, how does the Ki (protein: Cationic trypsin, PDB entry 4hgc) read?
The Ki was 0.0001 µM (active).

With `CC[C@H](C)[C@@H]1NC(=O)[C@@H]2CCCN2C(=O)[C@H](C)n2nncc2[C@H]([C@@H](C)CC)NC(=O)[C@H](CO)NC(=O)[C@H](CCCCN)NC(=O)[C@H]([C@@H](C)O)NC(=O)[C@@H](NC(=O)[C@@H](N)CCCNC(N)N)CSSC[C@@H](C(=O)N[C@@H](Cc2ccccc2)C(=O)O)NC1=O` (H-[Orn(CH(NH2)2)]CTKS[X2]PICF-OH; disulfide 2-9) as the compound, how does the Ki (protein: bovine CATIONIC TRYPSIN, PDB entry 4abj) read?
The Ki was 0.034 µM (active).

With `NC(=O)[C@H](CCC(=O)O)NC(=O)[C@H](CCC(=O)O)NC(=O)[C@H](Cc1cc(-c2ccc(-c3cccc(Cl)c3)cc2)no1)C[P+](O)(O)c1ccc(Br)cc1` as the compound, how does the Ki (protein: Macrophage metalloelastase (F171D mutation), PDB entry 4gql) read?
Its Ki is 0.00026 µM (active).

For `NC(=O)[C@H](CCC(=O)O)NC(=O)[C@H](CCC(=O)O)NC(=O)[C@H](Cc1cc(-c2ccccc2)no1)C[P+](O)(O)c1ccc(Br)cc1`, which Ki (protein: Macrophage metalloelastase (F171D mutation), PDB entry 4gr3) is on record?
The Ki was 0.0155 µM (active).

With `OC[C@@]1(F)OC[C@H](O)[C@@H](O)[C@@H]1O` as the compound, how does the Ki (protein: ALPHA-1,4-GLUCAN LYASE ISOZYME 1, PDB entry 4amx) read?
Its Ki is 6500 µM (active).

With `OC[C@]1(F)OC[C@H](O)[C@@H](O)[C@@H]1O` as the compound, how does the Ki (protein: ALPHA-1,4-GLUCAN LYASE ISOZYME 1, PDB entry 4amw) read?
Its Ki is 28300 µM (active).

With `NC1NN=C(S(N)(=O)=O)S1` (stereo not drawn) as the compound, how does the Ki (protein: human carbonic anhydrase II, PDB entry 2hnc) read?
Its Ki is 0.06 µM (active).

Which Ki (protein: Glucocorticoid receptor GR LBD, PDB entry 4p6w) does the source give for `C[C@@H]1C[C@H]2[C@@H]3CCC4=CC(=O)C=C[C@]4(C)[C@@]3(Cl)[C@@H](O)C[C@]2(C)[C@@]1(OC(=O)c1ccco1)C(O)CCl` (stereo partly drawn) here?
Its Ki is 0.0007 µM (active).

For `Nc1[nH]c(N)c2ccccc12`, which Ki (protein: PDE10A2, PDB entry 4llj) is on record?
Its Ki is 380 µM (active).

For `CCCNC(=O)CN[C@@H](C(=O)N1CC[C@H]1C(=O)NCc1ccc(C(N)N)cc1)C1CCCCC1`, which Ki (protein: THROMBIN, PDB entry 4bak) is on record?
Its Ki is 0.00122 µM (active).

Which Ki (protein: THROMBIN, PDB entry 4baq) does the source give for `CCNC(=O)CN[C@@H](C(=O)N1CC[C@H]1C(=O)NCc1ccc(C(N)N)cc1)C1CCCCC1` here?
Its Ki is 0.00098 µM (active).

With `CNC(=O)CN[C@@H](C(=O)N1CC[C@H]1C(=O)NCc1ccc(C(N)N)cc1)C1CCCCC1` as the compound, how does the Ki (protein: THROMBIN, PDB entry 4ban) read?
Its Ki is 0.00243 µM (active).

With `CC[C@H](C)[C@H](NC(C)=O)C(=O)N[C@@H](Cc1ccc(O)cc1)C(=O)N[C@@H](Cc1ccc(O)cc1)[P+](O)(O)O` as the compound, how does the Ki (protein: Human angiotenisn converting enzyme N-domain, PDB entry 4bzs) read?
Its Ki is 0.075 µM (active).

Which Ki (protein: ANGIOTENSIN-CONVERTING ENZYME N-DOMAIN, PDB entry 4ca6) does the source give for `O=C(N[C@@H](Cc1ccccc1)[P+](O)(O)C[C@@H](Cc1cc(-c2ccccc2)no1)C(=O)N[C@@H](Cc1ccc(O)cc1)C(=O)O)OCc1ccccc1` here?
The Ki was 0.18 µM (active).

And the Ki (protein: ANGIOTENSIN-CONVERTING ENZYME, PDB entry 4ca5)?
Its Ki is 0.00041 µM (active).

And the Ki (protein: ANGIOTENSIN-CONVERTING ENZYME, PDB entry 4ca7)?
The Ki was 0.044 µM (active).

For `O=C(N[C@@H](Cc1ccccc1)[P+](O)(O)C[C@H](Cc1cc(-c2ccccc2)no1)C(=O)N[C@@H](Cc1ccc(O)cc1)C(=O)O)OCc1ccccc1`, which Ki (protein: ANGIOTENSIN-CONVERTING ENZYME, PDB entry 4ca8) is on record?
Its Ki is 0.21 µM (active).

With `CC(C)C[C@H](NC(=O)[C@@H]1CSS[C@H]2CSSC[C@H](NC(=O)CNC(=O)[C@H](CCCN=C(N)N)NC(=O)CNC(=O)[C@H](CC(C)C)NC(=O)[C@H](C)NC(=O)[C@@H](NC(=O)CN)C2)C(=O)N[C@@H](CCC(=O)O)C(=O)N[C@@H](CC(N)=O)C(=O)N[C@@H](Cc2cnc[nH]2)C(=O)N[C@@H](CCCN=C(N)N)C(=O)N1)C(N)=O` as the compound, how does the Ki (protein: Urokinase-type plasminogen activator, PDB entry 4os4) read?
Its Ki is 13.6 µM (active).

With `CC(C)C[C@H](NC(=O)[C@@H]1CSSC[C@H]2C[C@H](NC(=O)CN)C(=O)N[C@@H](C)C(=O)N[C@@H](CC(C)C)C(=O)NCC(=O)N[C@@H](CCCN=C(N)N)C(=O)NCC(=O)N[C@@H](CSS2)C(=O)N[C@@H](CCC(=O)O)C(=O)N[C@@H](CC(N)=O)C(=O)N[C@@H](Cc2cnc[nH]2)C(=O)N[C@@H](CCCN=C(N)N)C(=O)N1)C(N)=O` as the compound, how does the Ki (protein: Urokinase-type plasminogen activator, PDB entry 4os5) read?
Its Ki is 23.7 µM (active).

For `CC(C)C[C@H](NC(=O)[C@@H]1CSS[C@@H]2CSSC[C@H](NC(=O)CNC(=O)[C@H](CCCN=C(N)N)NC(=O)CNC(=O)[C@H](CC(C)C)NC(=O)[C@H](C)NC(=O)[C@@H](NC(=O)CN)C2)C(=O)N[C@@H](CCC(=O)O)C(=O)N[C@@H](CC(N)=O)C(=O)N[C@@H](Cc2cnc[nH]2)C(=O)N[C@@H](CCCN=C(N)N)C(=O)N1)C(N)=O`, which Ki (protein: Urokinase-type plasminogen activator, PDB entry 4os1) is on record?
Its Ki is 2.5 µM (active).

Which Ki (protein: Urokinase-type plasminogen activator, PDB entry 4os7) does the source give for `CC(C)C[C@H](NC(=O)[C@@H]1CSSCCCN2CCCSSC[C@H](NC(=O)CNC(=O)[C@H](CCCN=C(N)N)NC(=O)CNC(=O)[C@H](CC(C)C)NC(=O)[C@H](C)NC(=O)[C@@H](NC(=O)CN)CC2=O)C(=O)N[C@@H](CCC(=O)O)C(=O)N[C@@H](CC(N)=O)C(=O)N[C@@H](Cc2cnc[nH]2)C(=O)N[C@@H](CCCN=C(N)N)C(=O)N1)C(N)=O` (H-GDALGRGCENHRCL-NH2; linker 2-8-13 via X1) here?
The Ki was 24 µM (active).
